Screening results from PubChem BioAssay.
Shown are actives, neighbours in structure and some others; about 0.9% of the full set was active somewhere.
Sa ugtP lethal = growth inhibition of ugtP-null S. aureus, primary screen, RN4220 ugtP deletion, OD600; growth inhibition, % (test concentration not listed); 16 h; 0.54% of 330,000 active; in the data active means growth inhibition above about 68%;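 further: plate controls were untreated wells for no effect and antibiotic for full effect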
Mtb betalactam = beta-lactam sensitization of Mtb H37Rv, H37Rv. AID 434955, 2010. inhibition, % at 25 µM. M. tuberculosis H37Rv growth with meropenem, percent inhibition. 0.27% of 330,000 active; call rule not given here;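 further: growth measured after seven days incubation then overnight dye step; 0% = bacteria only wells and 100% = bacteria with antibiotic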
BioA inh = M. tuberculosis BioA enzyme inhibitors, primary screen, biochemical, plate reader, single point, HTS; AID 602481, 2012; inhibition, % at 9.99 µM; 7,8-diaminopelargonic acid synthase BioA (Mycobacterium tuberculosis); purified M. tuberculosis BioA enzyme; 0.096% of 360,000 active; in the data active means inhibition above about 40%
Sa RN4220 lethal = growth inhibition of S. aureus RN4220, primary screen, OD600 | 16 h | inhibition, % (no concentration beside the values) | 0.33% of 330,000 active; in the data active means inhibition above about 85%;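 further: plate controls were untreated cells for no effect and reference antibiotic for full effect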
PfHsp40 rescue = rescue of yeast from PfHsp40 toxicity, primary screen, S. cerevisiae, ATP luminescence; 0.68% of 340,000 active; S. cerevisiae expressing PfHsp40, growth rescue; growth rescue, % at 12.5 µM; in the data active means growth rescue above about 28%, passing the limit was not always enough;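 further: yeast W303a lacking pdr1 and pdr3 grown in galactose medium; growth measured after three days at 30 °C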
* = called active by the depositor; x = no result given.

SMILES | Sa ugtP lethal | Mtb betalactam | BioA inh | Sa RN4220 lethal | PfHsp40 rescue
O=S1(=O)NC[C@]23CC(c4ccc(F)cc4)C(CC21)O3 (stereo not given in full) | 1 | x | x | 4 | x
CCOC(=O)[C@@H]1[C@H]2COc3cc(OC)ccc3[C@@H]2N2C(=O)N(c3cccc(C)c3)C(=O)[C@]12C | x | -4 | 0 | x | 65*
Cc1ccc(NC(=O)/C=C/c2cccc(C(F)(F)F)c2)cc1 | 3 | 50 | x | 8 | 0
COc1ccc(S(=O)(=O)Nc2ccc3c(c2)C(=O)N(C(C)CO)CC(C)C(CN(C)C(=O)Nc2ccc4c(c2)OCO4)O3)cc1 (stereo not given) | 0 | x | x | 5 | x
O=C(COC(=O)c1ccc([N+](=O)[O-])o1)NCc1ccc(F)cc1 | 10 | 67 | 1 | 11 | 223*
C[N+](C)(CCOc1ccccc1)Cc1ccccc1 | x | x | 0 | x | -1
CCOC(=O)c1nn(-c2ccc(F)cc2)c2c1CCC2=Cc1ccccc1 | -16 | x | x | 8 | x
O=C(NCc1nc2ccccc2[nH]1)C1=CC(C2CCCCC2)CC(OCCCCO)O1 (stereo not given) | 6 | x | x | 3 | x
CC(C)(C)N1C(=O)C2C(c3ccc(Br)cc3)N3C(=O)N(c4ccc(Br)cc4)C(=O)[C@@]3(Cc3ccccc3)C2C1=O (stereo not given in full) | -3 | x | x | 0 | x
S=C(Nc1ccc(Cl)cc1)c1nc2ccccc2[nH]1 | 96* | -3 | 0 | 99* | 5
COC(=O)C1=C(c2ccc(-c3ccccc3)c(F)c2)CC2CCC1N2C(=O)NC1CC1 (stereo not given) | -10 | x | x | 0 | x
COc1ccc2cc(C[C@@H]3CC[C@@H](CNC(N)=O)O3)ccc2c1 | 8 | x | -1 | 3 | 38*
C=C(C)C(=O)Nc1cccc(C2=NOC3(C2)CC(C(N)=O)N(C(=O)CC(c2ccccc2)c2ccccc2)C3)c1 (stereo not given) | 0 | x | x | 0 | x
CC(C)CC(NC(=O)c1nc[nH]c1C(=O)NCC(=O)OC(C)(C)C)C(=O)OCc1ccccc1 (stereo not given) | -13 | x | x | 5 | x
CNC(=O)c1nnsc1S(=O)c1ccc(Cl)cc1 (stereo not given) | 100* | x | x | 99* | 79*
COc1ccc(CCn2c(C3CCCCC3)nc3c(c(=O)c4ccccc4n3C)c2=O)cc1OC | 2 | -6 | -2 | 2 | 104*
O=C(CSC1=NNC(c2ccccn2)S1)Nc1ccc(C(F)(F)F)cc1 (stereo not given) | -3 | 20 | -1 | 0 | 3
Cc1c(CCC(=O)O)c(=O)oc2c(C)c3occ(-c4ccc(Cl)cc4)c3cc12 | 101* | 60 | 15 | 96* | 1
COc1ccc(-c2cc(N)n(S(=O)(=O)c3c(F)c(F)c(F)c(F)c3F)n2)cc1OC | 95* | 24 | -2 | 98* | 0
Oc1ccc(-c2nc3ccccc3s2)c(O)c1 | 27 | 90 | x | 17 | 244*
COc1ccc(CN2CCC(=O)N(C(CO)c3ccccc3)CC2)cc1 (stereo not given) | -1 | x | x | 2 | x
Cc1nn(Cc2ccccc2)c(Cl)c1/C=N/NC(=O)c1cccnc1 | x | 6 | 104* | x | -1
CCC(=CC(=O)c1ccncc1)Nc1ccc(Br)cc1 | -2 | x | x | 4 | x
Cc1cc(C)n2nc(SCC(=O)N3CCC4(CC3)OCCO4)nc2n1 | 7 | -20 | 5 | 4 | -1
Cc1cc(-c2ccccc2)n(-c2cc(NN=Cc3ccccc3O)ncn2)n1 | 101* | x | x | 79 | x
SMILES | Sa ugtP lethal | Mtb betalactam | BioA inh | Sa RN4220 lethal | PfHsp40 rescue
CCCCCCCCCCn1c2c(c(=N)c3c1CCC3)CCC2 | 100* | 100 | 10 | 100* | 291*
CC1CCCC(C)N1C(=O)c1ccc2c(c1)S(=O)(=O)c1ccccc1C2=O (stereo not given) | 3 | 4 | 0 | 5 | 70*
FCCCOc1ccc(C=NOCc2ccc(Cl)cc2)cc1 | 85* | x | x | -3 | x
COc1cc(S(=O)(=O)NC2CCCCC2C)ccc1Cl (stereo not given) | -9 | -6 | 1 | 0 | -2
O=[N+]([O-])c1cc(C=Nn2cnnc2)ccc1N1CCCC1 | -3 | x | x | -2 | x
NC(=O)C1CCN(C2CC(=O)N(c3cccc(F)c3)C2=O)CC1 (stereo not given) | 1 | -7 | 0 | 1 | 6
O=c1cc(N=Nc2ccc(Cl)cc2)[nH]c(=O)[nH]1 | 100* | 100 | -4 | 100* | 3
CCn1c(SCC(=O)Nc2nc(-c3ccc(C)cc3)cs2)nnc1-c1ccccc1 | 4 | -12 | -4 | -9 | 0
